Results published in PubChem BioAssay (NCI).
Compounds without any hit were thinned out: in the full panel of roughly 79,000, 15% have a hit. A number with no mark means an inactive call. Calls of active or inactive are those of the source. Cut-off read from the data, not from the text of the source: active = growth inhibition above about 70%; inactive = the rest.

How the values were obtained:
[1] = NCI Yeast Anticancer Drug Screen. Data for the rad50 strain (AID 155);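 note: 0% = growth of vehicle-only cultures of the same strain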; details: S. cerevisiae rad50 strain growth inhibition, stronger effect = higher value
Procedure, shortened: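 Readout: growth inhibition relative to vehicle-treated cultures. Compound exposure was carried out in a genetically defined yeast strain deficient in DNA damage repair.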

[2] = NCI Yeast Anticancer Drug Screen. Data for the mec2-1 strain (AID 157); details: S. cerevisiae mec2-1 strain, stronger effect = higher value
Procedure, shortened: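 mec2-1 yeast strain, carrying an alteration in DNA damage repair or cell cycle control, was exposed to compounds; growth inhibition was measured relative to vehicle-treated controls.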

[3] = NCI Yeast Anticancer Drug Screen. Data for the sgs1 mgt1 strain (AID 161);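 note: 0% = growth of cultures given vehicle only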; details: S. cerevisiae sgs1 mgt1 strain, stronger effect = higher value
Procedure, shortened: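 Compounds are added to genetically altered yeast, and growth is compared with cultures given vehicle alone to give percent inhibition.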

[4] = NCI Yeast Anticancer Drug Screen. Data for the cln2 rad14 strain (AID 165);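 note: 0% = growth equal to vehicle treated cultures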; details: S. cerevisiae cln2 rad14 strain, stronger effect = higher value
Procedure, shortened: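 Yeast carrying cln2 and rad14 alterations (cell cycle control and DNA damage repair) were exposed to compounds. Growth inhibition was measured against vehicle-treated controls.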

[5] = NCI Yeast Anticancer Drug Screen. Data for the bub3 strain (AID 167); details: S. cerevisiae bub3 mutant strain, stronger effect = higher value
Procedure, shortened: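 Readout: yeast growth inhibition, expressed relative to vehicle-only wells. The test organism is a mutant strain from a panel with lesions in DNA repair or checkpoint genes.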

[6] = NCI Yeast Anticancer Drug Screen. Data for the mlh1 rad18 strain (AID 175); details: S. cerevisiae mlh1 rad18 strain growth inhibition, stronger effect = higher value
Procedure, shortened: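 Growth inhibition of the yeast strain was measured after compound exposure and expressed relative to vehicle-treated controls. The strain carries defined defects in DNA damage repair.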

[7] = at 5.0 µM (retest, dose inferred, filed as 0.5)
[8] = at 50.0 µM (retest, dose inferred, filed as 5.0)

Structure (SMILES)	growth inhibition [1, 7]	growth inhibition [1, 8]	growth inhibition ([1]; at 50.0 µM)	growth inhibition [2, 7]	growth inhibition [2, 8]	growth inhibition ([2]; at 50.0 µM)	growth inhibition [3, 7]	growth inhibition [3, 8]	growth inhibition ([3]; at 50.0 µM)	growth inhibition [4, 7]	growth inhibition [4, 8]	growth inhibition ([4]; at 50.0 µM)	growth inhibition [5, 7]	growth inhibition [5, 8]	growth inhibition ([5]; at 50.0 µM)	growth inhibition [6, 7]	growth inhibition [6, 8]	growth inhibition ([6]; at 50.0 µM)
c1ccc(Oc2ccc(Nc3c4ccccc4nc4ccccc34)cc2)cc1	85% (active)	57%	45.9%	4%	70% (active)	30%	17%	84% (active)	76.2% (active)	3%	62%	31.9%	-4%	81% (active)	28.6%	13%	91% (active)	27.1%
O=C(c1ccccc1)C(Br)C(Br)c1ccc(Cl)c(Cl)c1 (configuration not stated)	67%	96% (active)	-8.65%	69%	98% (active)	24.3%	92% (active)	97% (active)	60.1%	39%	97% (active)	-16.2%	87% (active)	98% (active)	13.1%	73% (active)	97% (active)	77.8% (active)
CCCC(=O)c1ccc(OC)cc1	0%	28%	41.9%	1%	70% (active)	-11.3%	0%	13%	14.9%	1%	10%	17.6%	-6%	98% (active)	20.9%	-1%	61%	6.25%
CC(C)OC(=O)c1ccc(NC(=O)CCl)cc1	0%	-1%	66.7%	-1%	5%	59.8%	3%	-8%	79.1% (active)	-1%	5%	31.9%	-4%	-2%	61%	-5%	6%	76.2% (active)
O=C(NCCNCCNCCNC(=O)c1cc(-c2ccccc2)nc2ccccc12)c1cc(-c2ccccc2)nc2ccccc12	-16%	57%	98.7% (active)	-10%	63%	99.2% (active)	-7%	41%	98.8% (active)	18%	64%	99% (active)	-25%	86% (active)	99.2% (active)	-4%	88% (active)	99% (active)
O=C1OC(c2ccccc2)(c2ccc(-c3ccccc3O)cc2)c2ccccc21 (configuration not stated)	87% (active)	90% (active)	94.2% (active)	71% (active)	92% (active)	95.1% (active)	89% (active)	93% (active)	93% (active)	60%	90% (active)	92.9% (active)	61%	90% (active)	95.1% (active)	92% (active)	91% (active)	93.5% (active)
CCOC(=O)C1=C(c2ccccc2)c2ccccc2OC1C(=O)O (configuration not stated)	8%	38%	26.5%	22%	60%	14.8%	16%	64%	19.5%	2%	38%	59.9%	16%	29%	32.5%	34%	78% (active)	55.8%
OC(C/C=N/Nc1ccccc1)(C(F)(F)Cl)C(F)(F)Cl	-13%	97% (active)	89.2% (active)	-11%	99% (active)	90.9% (active)	-10%	98% (active)	91.7% (active)	2%	98% (active)	89.5% (active)	5%	98% (active)	91.8% (active)	-18%	98% (active)	89.6% (active)
COc1cc2c(cc1OC)-c1nc(Nc3ccccc3)sc1CC2	-6%	92% (active)	43.4%	-1%	94% (active)	86.7% (active)	-3%	88% (active)	82% (active)	5%	88% (active)	29.1%	1%	92% (active)	78.5% (active)	-4%	95% (active)	93% (active)
OC12C3C4CC5C(C4[C@@H]1Br)C2[C@@](O)(c1c(F)c(F)c(F)c(F)c1F)C53 (some centres not stated)	8%	21%	27.2%	3%	8%	11.6%	3%	3%	27.6%	3%	12%	22.2%	8%	54%	79.3% (active)	8%	35%	73.7% (active)
COc1ccc(C(c2ccc(C(C)C)cc(OC)c2=O)c2ccc(C(C)C)cc(OC)c2=O)cc1	7%	54%	22.4%	-1%	39%	42.2%	6%	61%	13.2%	-2%	37%	10.2%	0%	16%	9%	-4%	41%	29.2%
O=C(Nc1c(Cl)cccc1Cl)OCc1ccc2c(c1)OCO2	46%	54%	35.8%	33%	32%	48.6%	44%	53%	50%	33%	43%	14.3%	46%	73% (active)	43%	41%	42%	35.9%
CCOCCOC(=O)C(C)O (configuration not stated)	9%	-1%	9.25%	-1%	-3%	27.1%	-2%	3%	-3.1%	5%	2%	45.3%	6%	14%	9.25%	7%	-2%	-7.1%
O=C(Nc1cccc(Cl)c1)c1ccc([N+](=O)[O-])cc1	10%	8%	-8.65%	-11%	-6%	-10.8%	6%	4%	-12.7%	4%	17%	-27.4%	23%	32%	-6.8%	17%	26%	-0.9%
ClC1CC[N-]CC1.ClC1CC[N-]CC1.[Cl][Pt+2]([Cl])([Cl])[Cl]	50%	96% (active)	89.5% (active)	42%	98% (active)	90.9% (active)	58%	98% (active)	90.2% (active)	36%	98% (active)	87.4% (active)	64%	98% (active)	93% (active)	35%	96% (active)	91.7% (active)
Cc1cc(C(=O)O)c(C)cc1SSc1cc(C)c(C(=O)O)cc1C	-12%	72% (active)	51.4%	11%	74% (active)	9.25%	4%	76% (active)	54.7%	-5%	70% (active)	3.7%	-13%	63%	41.4%	-3%	81% (active)	69.2%
CCCCCCCCCCC[N+](C)(C)CCCCCC[N+](C)(C)CCCCCCCCCCC	92% (active)	98% (active)	88.6% (active)	97% (active)	99% (active)	91% (active)	99% (active)	99% (active)	90.9% (active)	96% (active)	99% (active)	90.3% (active)	99% (active)	100% (active)	88.4% (active)	97% (active)	99% (active)	90.2% (active)
CC(=O)OC1=CC2=CCC3C(CCC4(C)C(C(C)=O)CCC34)C2(C)CC1 (configuration not stated)	-12%	0%	-5.65%	-6%	7%	10.9%	-6%	8%	7.35%	-6%	-13%	39.8%	-11%	-14%	-1.15%	-4%	-11%	11.3%
N#CSCC(=O)c1ccccc1	93% (active)	98% (active)	98.8% (active)	95% (active)	99% (active)	99.2% (active)	95% (active)	98% (active)	97.5% (active)	87% (active)	99% (active)	97.2% (active)	94% (active)	98% (active)	99% (active)	92% (active)	98% (active)	98.6% (active)
